High-throughput results: PubChem BioAssay, Sanford-Burnham Center for Chemical Genomics
tim10-1 inh – inhibits growth of tim10-1 mutant yeast. S. cerevisiae tim10-1 ts strain growth, BacTiter-Glo, 24 h. inhibition, % at 20 µM. 2.2% of 330,000 active;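 active means inhibition of at least 40%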;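 further: mutant grown at 25 °C; 0% = DMSO wells with yeast and 100% = wells holding no yeast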
Mdm2 MdmX PPI – human Mdm2/MdmX binding inhibition; O15151+Q00987; SaOS-2 split-luciferase Mdm2/MdmX complementation, luminescence; inhibition, % at 8 µM; 3% of 330,000 active; AID 485346;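 active means inhibition of at least 50% at 8 µM in the primary screen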
Target sequence (O15151 whole entry, looked up): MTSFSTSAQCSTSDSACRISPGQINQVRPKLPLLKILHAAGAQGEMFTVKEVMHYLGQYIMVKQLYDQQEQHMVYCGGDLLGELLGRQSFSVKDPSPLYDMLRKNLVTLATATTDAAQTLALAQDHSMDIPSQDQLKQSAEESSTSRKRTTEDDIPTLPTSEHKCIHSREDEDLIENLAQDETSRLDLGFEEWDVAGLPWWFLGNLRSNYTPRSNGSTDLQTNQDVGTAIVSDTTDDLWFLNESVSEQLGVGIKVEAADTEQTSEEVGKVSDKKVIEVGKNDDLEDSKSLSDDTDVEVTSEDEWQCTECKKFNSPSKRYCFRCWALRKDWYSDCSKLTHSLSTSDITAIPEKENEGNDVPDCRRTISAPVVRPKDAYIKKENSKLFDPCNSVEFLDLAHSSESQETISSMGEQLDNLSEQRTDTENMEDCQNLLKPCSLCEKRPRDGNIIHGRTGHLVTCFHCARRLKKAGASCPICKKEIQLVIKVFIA
Target sequence (Q00987 whole entry, looked up): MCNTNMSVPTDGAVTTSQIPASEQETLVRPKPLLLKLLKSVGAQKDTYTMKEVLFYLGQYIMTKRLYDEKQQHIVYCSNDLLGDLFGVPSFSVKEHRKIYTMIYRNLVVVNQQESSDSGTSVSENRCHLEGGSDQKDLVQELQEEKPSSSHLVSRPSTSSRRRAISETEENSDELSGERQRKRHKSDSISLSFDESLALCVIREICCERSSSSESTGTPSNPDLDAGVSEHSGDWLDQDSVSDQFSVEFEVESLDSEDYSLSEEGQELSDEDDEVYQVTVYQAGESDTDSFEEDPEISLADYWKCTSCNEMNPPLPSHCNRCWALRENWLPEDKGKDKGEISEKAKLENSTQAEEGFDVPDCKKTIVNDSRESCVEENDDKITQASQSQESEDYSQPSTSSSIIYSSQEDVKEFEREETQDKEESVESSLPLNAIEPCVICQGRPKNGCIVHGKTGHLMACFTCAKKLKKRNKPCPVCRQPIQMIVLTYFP
TIM10 inh – TIM10 yeast growth inhibition; S. cerevisiae TIM10 strain growth, BacTiter-Glo luminescence, 24 h; inhibition, % at 10 µM; 1.4% of 330,000 active; AID 463195;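 active means inhibition of 40% or more at the single tested concentration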;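 further: wild-type TIM10 isogenic control strain grown at permissive 25 °C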
MPTP block – permeability transition pore inhibition; 1.4% of 360,000 active; AID 602449; isolated mouse mitochondria, Ca2+ swelling absorbance, 30 min; inhibition, % at 10 µM;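 active means inhibition of 50% or more, scaled per plate between neutral and stimulator controls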;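 further: 0% = DMSO wells given calcium and 100% = 1 mM EGTA wells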
tim23-1 inh – tim23-1 yeast growth inhibition | S. cerevisiae tim23-1 growth, BacTiter-Glo luminescence, 24 h | inhibition, % at 20 µM | 1.3% of 330,000 active | AID 463212;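 active means growth inhibition of the mutant yeast at or above 50%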;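 further: temperature-sensitive mutant grown at 25 °C; plate controls were DMSO-treated mutant yeast for no effect and medium wells lacking yeast for full effect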
Mdm2 MdmX conf – confirmation of human Mdm2/MdmX interaction inhibitors. Mdm2-MdmX binding, luminescent assay. inhibition, % at 8 µM. shares compounds with Mdm2 MdmX PPI. AID 489028. 55% of 10,000 active; in the data active means inhibition above about 40%
Full FLuc ctr – counter-screen for Mdm2/MdmX inhibitors: full-length luciferase; shares compounds with Mdm2 MdmX PPI; SaOS-2 full-length luciferase counterscreen, luminescence; inhibition, % at 8 µM; 77% of 6,200 active;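 active means mean inhibition at 8 µM reaching about 37%, which flags the compound as non-specific, limit read from the data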;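 further: p53-null SaOS-2 cells with luciferase driven by a doxycycline-inducible promoter; compound on cells about two nights before reading with doxycycline added after day one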
* = called active by the depositor; · = no result shown. The list is not random: actives were taken first. Their share in the collection is about 6.3%.

SMILES	tim10-1 inh	Mdm2 MdmX PPI	TIM10 inh	MPTP block	tim23-1 inh	Mdm2 MdmX conf	Full FLuc ctr
CCC(=O)Nc1ccc(C(=O)c2ccccc2)cc1	23.3	7.3	16.8	-1.3	20.1	·	·
CC1=CC(C)(C)N2C(=O)C3(C(C#N)=C(N)Oc4cc(O)ccc43)c3c(C)c(C)cc1c32 (centres undefined)	34.8	67.6*	30.2	-4.4	31.6	61.2*	48.1*
Nc1ccccc1C#CC(=O)c1ccccc1	-23.1	96.0*	23.6	1.8	-62.4	62.7*	55.5*
Cc1c(C(=O)n2cnc3ccccc32)cccc1[N+](=O)[O-]	27.5	-3.2	6.7	-1.4	22.3	·	·
CCN1CCN(Cc2ccc(NC(=O)c3ccc(C)c(NC(=O)c4nccnc4N)c3)cc2C(F)(F)F)CC1	-4.0	97.0*	4.9	-0.7	-13.2	63.7*	42.2*
O=C(NC1CCCC1)C(c1ccco1)N1CCN(c2c(Cl)cncc2Cl)CC1 (centres undefined)	·	·	·	0.7	·	·	·
O=C(COc1ccc2ccccc2c1)NNC(=O)C(=O)Nc1ccccc1	-14.2	53.1*	-24.9	5.8	-14.3	60.2*	99.0*
Cn1cc([N+](=O)[O-])c(C(=O)Nc2ccc(-c3nc4ccccc4o3)cc2)n1	-0.9	51.7*	-18.5	1.2	-27.8	49.3*	42.7*
CCc1ccc(NC(=S)/N=C(\N)Nc2nc(C)c3cc(CC)ccc3n2)cc1	27.8	63.3*	13.8	2.3	8.2	59.9*	59.5*
Cc1nc(NC(=O)c2ccccc2)sc1-c1cc(C(=O)N2CCOCC2)nn1Cc1ccccc1	·	·	·	1.4	·	·	·
C#CCOCCOCCOCCNc1nc(N2CCN(C(=O)CCCCCCCCCCNC(=O)[C@@H](CCSC)n3cc(CCO)nn3)CC2)nc(N2CCN(C(=O)CCCCCCCCCCNC(=O)[C@@H]([C@H](C)O)n3cc(C)nn3)CC2)n1	10.5	25.2	8.1	-2.6	22.8	·	·
CO/N=C/C(=N\Nc1ccc(C)cc1)C(=O)c1ccc(OC)cc1	6.4	54.7*	13.4	8.8	1.1	58.4*	64.8*
CCCCNC(=O)C1(C)CCCCN1CC(=O)c1ccc(OC)cc1 (centres undefined)	·	·	·	-0.3	·	·	·
CCN1CCN(Cc2ccc(NC(=O)c3ccc(C)c(NC(=O)c4cncc(-c5cccs5)c4)c3)cc2C(F)(F)F)CC1	·	·	·	5.7	·	·	·
CN(C)CCn1c(=O)n(-c2ccc(F)cc2)c(=O)c2c3c(sc21)CCCCC3	7.6	15.7	8.6	-1.9	3.2	·	·
N/C(=N\OC(=O)N1CCOCC1)c1ccccc1	-9.8	63.6*	11.0	-0.3	13.5	6.5	·
CC(NC(=O)/C(C#N)=C/c1ccc(N2CCOCC2)cc1)c1ccccc1 (centres undefined)	17.6	14.7	21.8	0.2	32.9	·	·
O=C(Nc1cc(C(F)(F)F)cc(C(F)(F)F)c1)O[C@@H]1c2ccccc2[C@@H]2Cc3csc[n+]3[C@H]12	·	·	·	7.2	·	·	·
CCCn1c(NC(=S)Nc2ccccc2)nc2ccccc21	32.3	52.2*	17.3	1.1	41.2	38.8	·
CCCCNC(=O)C(c1ccc(OCC(=O)OC)c(C(=O)OC)c1)N(CCOC)C(=O)CCCCCN1C(=O)NC(c2ccc(-c3ccccc3)cc2)C(C(=O)OCc2ccccc2)=C1C (centres undefined)	11.7	100.3*	12.2	·	20.6	65.8*	10.9
COc1ccc(C(C)(NC(C)=O)c2nc(-c3ccccc3OC)cs2)cc1 (centres undefined)	·	·	·	0.1	·	·	·
COC(=O)c1c(C)oc2ccc(N(C(=O)c3ccncc3)S(=O)(=O)c3ccc(C)cc3)cc12	24.1	55.6*	15.8	17.8	38.8	51.8*	85.5*
O=[N+]([O-])c1cc(CN2CCN(c3ccccc3)CC2)c(O)c2ncccc12	-4.9	75.3*	-7.8	1.6	-5.6	79.2*	42.4*
N#Cc1ccc(-c2cccc3nccn23)cc1	·	·	·	0.6	·	·	·
CC(=O)c1c(C)[nH]c(C(=O)N2CCN(c3cc(Cl)ccc3C)CC2)c1C	19.1	72.8*	12.9	2.0	6.3	75.2*	34.0
SMILES	tim10-1 inh	Mdm2 MdmX PPI	TIM10 inh	MPTP block	tim23-1 inh	Mdm2 MdmX conf	Full FLuc ctr
CN(C)CC1CCCCC1OC(=O)c1ccc(Cl)cc1 (centres undefined)	-4.3	8.7	-15.8	33.4	-4.6	·	·
CCn1c(=O)c2cc(C(=O)Nc3ccccc3OC)sc2c2ccccc21	1.1	61.4*	13.8	1.0	-12.5	35.8	73.0*
CCCCN(C(C)=O)c1c(CC)nc2ccc(C(=O)NCCOc3ccc(OC)cc3)cn12	·	·	·	0.6	·	·	·
CC1CCCN(C(=O)c2ccc3c(=O)n(C4CCCC4)c(=S)[nH]c3c2)C1 (centres undefined)	9.3	14.0	31.8	19.3	-43.6	·	·
CCc1nnc(NC(=O)C2CCCN(c3nc4ccccc4s3)C2)s1 (centres undefined)	6.5	2.3	24.6	-0.1	16.5	·	·
COc1cc(OC)cc(-c2nnc(SCC(=O)N3c4ccccc4Sc4ccccc43)o2)c1	6.1	54.0*	7.1	-0.4	8.2	12.2	·
Cc1ccc(NS(=O)(=O)c2cc(-c3n[nH]c(=O)c4ccccc34)ccc2C)cc1	21.3	64.0*	12.1	8.3	27.7	65.7*	50.2*
COc1ccc(-c2csc(NC(=O)CSc3nc4ccccc4c(=O)[nH]3)n2)cc1	-8.2	50.6*	-7.1	-0.4	-10.4	-8.6	·
CC(=O)c1sc2c(c1OC(=O)c1ccc(Cl)cc1Cl)c(=O)n(-c1ccccc1)c(=S)n2-c1ccccc1	22.4	94.5*	22.8	0.6	23.3	92.4*	12.1
COc1ccc(S(=O)(=O)Nc2ccc(-c3ccc4nnc(C)n4n3)cc2)c(OC)c1	9.0	71.4*	9.4	0.9	15.9	35.9	·
COc1ccc2c(c1)c1nc3n(c(=O)c1n2CC(=O)Nc1cc(C)[nH]n1)CCS3	6.0	67.3*	-9.0	·	1.1	59.5*	100.9*
CN1C2CCC1/C(=C\c1ccc(F)cc1)C(=O)/C2=C/c1ccc(F)cc1	35.7	89.5*	36.9	1.6	41.8	53.4*	19.3
COc1cccc(CNc2ncnc3cc(Cl)ccc23)c1	·	·	·	11.5	·	·	·
CC(=O)Nc1ccc(NC(=O)c2nc(S(=O)(=O)Cc3cccc(C)c3)ncc2Cl)cc1	3.4	86.4*	19.0	3.8	24.1	66.0*	51.2*
O=C(Nc1nnc(-c2ccc3c(c2)CCCC3)o1)c1c(F)cccc1F	13.3	15.1	10.0	-0.2	37.4	·	·
COc1ccccc1NC(=O)Cn1nnc(-c2ccccc2NC(=O)c2cnccn2)n1	8.9	52.0*	7.9	3.0	-7.3	17.3	·
COc1ccc(NC(=O)Cn2nnc(C(=O)NCc3ccc(C)cc3)c2N)cc1Cl	20.3	53.2*	3.4	1.2	2.9	31.9	·
COc1cc2sc(-c3ccccc3OC)c(-c3ccc(OCCN4CCOCC4)cc3)c2cc1OC	35.5	60.5*	10.2	-2.0	49.2	9.3	·
COc1cccc(/C=N/Nc2cc(Cl)nc(C)n2)c1O	-3.2	-13.9	4.7	-2.2	6.7	·	·
